Assay [1] is described as follows: ACEA_ER_AUC_viability: ACEA Biosciences xCELLigence Real-Time Cell Analysis on Estrogen Receptor Agonism for Viability (AID 2283782).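 Also: continuous compound exposure with impedance area under curve over 80 h; hit means loss of impedance signal meaning reduced cell growth or viability.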 A digest of the protocol: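 T-47D human breast cells in phenol red-free RPMI1640 with 10% charcoal-stripped FBS were dosed with an 8-point 1:4 dilution series from 100 uM top final concentration, in duplicate. Impedance-based growth was followed for 80 h; AUC analysed versus DMSO.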

For assay [2], the system named is zebrafish Androgen Receptor (AR), gene 100005148. Kind of assay: ATG_zfAR_XSP1: Attagene TRANS-FACTORIAL Multi-Species (XSP1) HepG2 Assay for zebrafish Androgen Receptor (AR) (AID 2283771). A digest of the protocol:
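HepG2 cells were transiently transfected with a zebrafish AR-GAL4 reporter system and partially stimulated with 3 nM 6-alpha-fluorotestosterone. Reporter mRNA was measured after 24 h dosing by RT-PCR with capillary electrophoresis, and gain-of-signal was fitted relative to DMSO.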

Assay [3] has as its target zebrafish Estrogen Receptor (ESR1), esr1 (gene 259252) (UniProt P57717). Kind of assay: ATG_zfER1_XSP1: Attagene TRANS-FACTORIAL Multi-Species (XSP1) HepG2 Assay for zebrafish Estrogen Receptor (ESR1) (AID 2283772). A digest of the protocol: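 Transfect HepG2 with GAL4-UAS multi-reporter constructs; treat 24 h (medium carries 3 nM 6-alpha-fluorotestosterone); extract RNA, reverse-transcribe, PCR-amplify, FAM-label, digest with HpaI; resolve by capillary electrophoresis and compare against DMSO baseline.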

In assay [4] the test system is zebrafish Estrogen Receptor (ESR2B), gene 317733. Kind of assay: ATG_zfER2b_XSP1: Attagene TRANS-FACTORIAL Multi-Species (XSP1) HepG2 Assay for zebrafish Estrogen Receptor (ESR2B) (AID 2283773). In short, it runs like this:
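HepG2 cells transiently transfected with multiple GAL4-UAS reporter units expressing chimeric zebrafish ER2b-Gal4; 24 h chemical exposure with 3 nM 6-alpha-fluorotestosterone present. Reporter mRNA measured by RT-PCR and capillary electrophoresis; gain of signal fitted versus DMSO.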

Assay [5] relates to frog Estrogen Receptor (ESR2), gene 100174814. Kind of assay: ATG_frER2_XSP1: Attagene TRANS-FACTORIAL Multi-Species (XSP1) HepG2 Assay for frog Estrogen Receptor (ESR2) (AID 2283774). In short, it runs like this:
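HepG2 cells transiently transfected with GAL4-UAS multiplexed reporter units expressing chimeric NR-Gal4 proteins; reporter mRNA measured 24 h after dosing by RT-PCR, FAM labeling, HpaI digestion and capillary electrophoresis. Gain-of-signal relative to DMSO; 3 nM 6-alpha-fluorotestosterone present.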

Assay [6] is described as follows: ACEA_AR_antagonist_AUC_viability: ACEA Biosciences xCELLigence Real-Time Cell Analysis on Androgen Receptor Antagonism for Viability (AID 2283776).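 Also: 22Rv1 human prostate cancer cells growing on impedance electrode plates; hits lower the growth signal relative to DMSO meaning cytotoxicity.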 In short, it runs like this:
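Impedance read-out (RT-CES): area under growth curve at 80 h post-dose, loss of signal scored vs DMSO baseline. 22Rv1 cells; 8-pt 1:4 series, top 100 uM final, ≤0.5% DMSO; biological duplicate.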

Assay [7] deals with frog Estrogen Receptor (ESR1), gene 398734. Kind of assay: ATG_frER1_XSP1: Attagene TRANS-FACTORIAL Multi-Species (XSP1) HepG2 Assay for frog Estrogen Receptor (ESR1) (AID 2283777). A digest of the protocol:
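Read-out: fluorescent reporter mRNA via RT-PCR, HpaI digestion and capillary electrophoresis, after 24 h chemical exposure of transiently transfected human HepG2 cells expressing exogenous NR-Gal4 chimeras. DMSO served as baseline for positive-direction fitting.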

Assay [8] concerns zebrafish Estrogen Receptor (ESR2A), gene 317734. Kind of assay: ATG_zfER2a_XSP1: Attagene TRANS-FACTORIAL Multi-Species (XSP1) HepG2 Assay for zebrafish Estrogen Receptor (ESR2A) (AID 2283778). In short, it runs like this:
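HepG2 cells transiently transfected with multiplexed GAL4-UAS reporter units and chimeric NR-GAL4 receptors; 24 h compound exposure with 3 nM 6-alpha-fluorotestosterone present. Reporter mRNA quantified by RT-PCR and capillary electrophoresis, gain-of-signal fitted relative to DMSO.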

Assay [9] has as its target chicken Estrogen Receptor (ESR1), ESR1 (gene 396099) (UniProt P06212). Kind of assay: ATG_chERa_XSP1: Attagene TRANS-FACTORIAL Multi-Species (XSP1) HepG2 Assay for chicken Estrogen Receptor (ESR1) (AID 2283779). A digest of the protocol:
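HepG2 cells transiently transfected with multiplexed GAL4-UAS reporter units expressing chimeric NR-Gal4 proteins; 3 nM 6-alpha-fluorotestosterone present. Reporter mRNA measured 24 h after dosing by RT-PCR, FAM labelling, HpaI digest and capillary electrophoresis; gain of signal versus DMSO.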

For assay [10], the target named is Estrogen receptor (Homo sapiens) (UniProt P03372). Kind of assay: ATG_hERa_XSP1: Attagene TRANS-FACTORIAL Multi-Species (XSP1) HepG2 Assay for human Estrogen Receptor (ESR1) (AID 2283780). In short, it runs like this:
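HepG2 cells transiently transfected with GAL4-UAS reporter units and chimeric NR-Gal4 constructs; 24 h after dosing, reporter mRNA quantified by RT-PCR and capillary electrophoresis. Medium contained 3 nM 6-alpha-fluorotestosterone; activity fitted as gain-of-signal versus DMSO.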

In assay [11] the test system is turtle Estrogen Receptor (ESR1), gene 101933533. Kind of assay: ATG_trERa_XSP1: Attagene TRANS-FACTORIAL Multi-Species (XSP1) HepG2 Assay for turtle Estrogen Receptor (ESR1) (AID 2283781). A digest of the protocol: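 HepG2 cells transiently transfected with GAL4-UAS reporter units and chimeric NR-Gal4 constructs, dosed for 24 h with 3 nM 6-alpha-fluorotestosterone present. Reporter mRNA was quantified by RT-PCR, fluorescent labelling and capillary electrophoresis, with gain of signal fitted relative to DMSO.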

The target in assay [12] is Estrogen receptor beta (Homo sapiens) (UniProt Q92731). Kind of assay: ATG_hERb_XSP1: Attagene TRANS-FACTORIAL Multi-Species (XSP1) HepG2 Assay for human Estrogen Receptor (ESR2) (AID 2283788). In short, it runs like this: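 Read-out: reporter mRNA induction by RT-PCR, HpaI digestion and capillary electrophoresis fluorescence, fitted in positive direction relative to DMSO baseline. Human liver HepG2 cells expressing ERβ-Gal4 fusion, dosed 24 h, medium containing 3 nM 6-alpha-fluorotestosterone.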
Sequence of Estrogen receptor beta (Homo sapiens) (Q92731 whole entry, looked up, the tested form may be a part): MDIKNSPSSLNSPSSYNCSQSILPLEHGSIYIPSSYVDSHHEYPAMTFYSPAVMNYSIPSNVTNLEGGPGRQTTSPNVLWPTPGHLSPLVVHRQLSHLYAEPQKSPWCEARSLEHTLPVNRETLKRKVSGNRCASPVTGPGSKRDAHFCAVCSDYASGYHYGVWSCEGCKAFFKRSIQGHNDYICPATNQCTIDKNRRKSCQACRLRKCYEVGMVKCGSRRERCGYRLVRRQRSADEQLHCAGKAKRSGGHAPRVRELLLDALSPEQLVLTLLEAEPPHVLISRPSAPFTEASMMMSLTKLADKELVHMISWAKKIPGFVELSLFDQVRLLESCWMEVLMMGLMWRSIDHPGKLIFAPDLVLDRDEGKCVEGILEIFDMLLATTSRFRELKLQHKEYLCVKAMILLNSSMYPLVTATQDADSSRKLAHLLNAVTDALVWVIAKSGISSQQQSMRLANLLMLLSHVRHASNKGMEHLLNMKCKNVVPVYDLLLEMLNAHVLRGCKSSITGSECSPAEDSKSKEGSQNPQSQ

Assay [13] in a line: ATG_M_19_XSP1: Attagene TRANS-FACTORIAL Multi-Species (XSP1) HepG2 Assay for M19 Transcription Factor (Internal Marker) (AID 2283798). In short, it runs like this:
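HepG2 cells transiently transfected with multiplexed GAL4-UAS reporter units, dosed 24 h with 3 nM 6-alpha-fluorotestosterone present for partial AR stimulation. Reporter mRNA measured by RT-PCR with capillary electrophoresis; gain-of-signal fitted relative to DMSO.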

Assay [14] concerns zebrafish Peroxisome Proliferator-activated Receptor gamma (PPARg), gene 557037. Kind of assay: ATG_zfPPARg_XSP1: Attagene TRANS-FACTORIAL Multi-Species (XSP1) HepG2 Assay for zebrafish Peroxisome Proliferator-activated Receptor gamma (PPARg) (AID 2283801). A digest of the protocol: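 HepG2 cells transiently transfected with GAL4-UAS reporter units including a zebrafish PPARg–GAL4 chimera, dosed 24 h with 3 nM 6-alpha-fluorotestosterone present. Reporter mRNA quantified by RT-PCR, FAM labelling, HpaI digestion and capillary electrophoresis; induction versus DMSO.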

The nature of assay [15]: CEETOX_H295R_MTT_cell_viability: Viability Assessment in the CeeTox HT-H295R MTT Assay (AID 2283718; active = hit-call score of the fitted dose curve at least 0.9, where 1 is the maximum; inactive = score below 0.9;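 as to AC50: curve fitted both ways so AC50 may mark viability loss or gain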). In short, it runs like this: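 H295R cells prestimulated 48 h with 10 uM forskolin, then exposed 48 h to test chemical (0.1% DMSO final). Viability by MTT (0.5 mg/ml, 4 h, 37 C), absorbance 570/650 nm; percent change versus DMSO, bidirectional fit.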
A short description of assay [16]: ACEA_AR_agonist_AUC_viability: ACEA Biosciences xCELLigence Real-Time Cell Analysis on Androgen Receptor Agonism for Viability (AID 2283775). A digest of the protocol:
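Real-time impedance tracking of 22Rv1 growth, readings every 5 min for 5 h then hourly; area-under-curve viability endpoint at 80 hours, relative to DMSO. Compounds at eight concentrations, 1:4 steps, top 100 uM, n = 2.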

A short description of assay [17]: CCTE_Simmons_CellTiterGLO_HEK293T: Viability Assessment in CCTE's Assays for Thyroperoxidase (TPO) Inhibition, Simmons Lab (AID 2283665).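 As to AC50: cells exposed to compound for 24 h before readout; actives reduce ATP signal below DMSO vehicle meaning cytotoxicity.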 In short, it runs like this: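 HEK293T, 10 000 cells/well, DMEM + 1% FBS; 8-pt titration 5 nM–87.5 uM [final], 0.5% DMSO; 24 hr, 37C, 5% CO2; CellTiter-Glo luminescence; n=3 biological replicates.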
For orientation: Cellular ATP, detected with luciferase, serves as a proxy for viable cell number.

Assay [18] has as its target Luciferin 4-monooxygenase (Photinus pyralis) (UniProt P08659). Kind of assay: CCTE_Simmons_QuantiLum_inhib_2: CCTE's Firefly Luciferase Inhibition Assay, Simmons Lab (AID 2283767).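 As to AC50: potency for inhibitors that lower luciferase luminescence relative to DMSO.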 A digest of the protocol:
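Luminescence loss relative to DMSO vehicle defines inhibition; detection reagent containing 150 uM D-luciferin and 147 uM dATP (final, pH 7.8) is injected immediately before each read. Enzyme is preincubated with an 8-point titration (5 nM–87.5 uM final) for 30 min at 37C.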

Assay [19] concerns the target AR (gene 367) (UniProt P10275). Kind of assay: ACEA_AR_agonist_80hr: ACEA Biosciences xCELLigence Real-Time Cell Analysis on Androgen Receptor Agonism for Proliferation (AID 2283783).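 Also: hits increase impedance growth signal above DMSO baseline.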 In short, it runs like this:
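22Rv1 human prostate cancer cells were seeded after preconditioning in assay medium and monitored overnight, then dosed in an eight-point 1:4 dilution series from 100 uM (≤0.5% DMSO). Impedance-based growth was read at 80 h, gain-of-signal versus DMSO.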

The target in assay [20] is AR (gene 367) (UniProt P10275). Kind of assay: ACEA_AR_antagonist_80hr: ACEA Biosciences xCELLigence Real-Time Cell Analysis on Androgen Receptor Antagonism for Proliferation (AID 2283787).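 Also: hits lower the impedance growth signal relative to DMSO.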 A digest of the protocol:
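Impedance readout (RT-CES), 80 h post-dose; loss-of-signal vs DMSO baseline. 22Rv1 cells in assay medium. Compounds: 8-pt 1:4 series, max 100 uM final, up to 0.5% DMSO; n = 2.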

Inconclusive results are not listed. The source made the active and inactive calls. The calls were made as follows, unless noted: active = hit-call score of the fitted dose curve at least 0.9, where 1 is the maximum; inconclusive = response in the unintended direction; inactive = score below 0.9.

Sequence of Luciferin 4-monooxygenase (Photinus pyralis) (P08659 whole entry, looked up): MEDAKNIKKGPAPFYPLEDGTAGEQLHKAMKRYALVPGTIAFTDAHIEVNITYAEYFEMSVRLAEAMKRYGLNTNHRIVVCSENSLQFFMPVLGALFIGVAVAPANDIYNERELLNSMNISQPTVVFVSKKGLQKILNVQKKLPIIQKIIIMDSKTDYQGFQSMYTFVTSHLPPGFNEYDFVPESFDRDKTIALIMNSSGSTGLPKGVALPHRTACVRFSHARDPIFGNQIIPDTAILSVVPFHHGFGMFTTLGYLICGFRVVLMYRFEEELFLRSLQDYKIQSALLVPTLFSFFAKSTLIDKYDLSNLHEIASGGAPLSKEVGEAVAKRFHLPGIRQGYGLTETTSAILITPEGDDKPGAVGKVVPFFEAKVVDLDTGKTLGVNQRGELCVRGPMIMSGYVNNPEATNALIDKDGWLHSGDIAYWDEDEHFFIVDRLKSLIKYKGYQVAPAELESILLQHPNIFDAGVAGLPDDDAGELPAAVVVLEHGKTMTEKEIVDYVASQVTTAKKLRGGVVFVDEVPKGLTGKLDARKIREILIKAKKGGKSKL
Sequence of AR (gene 367) (P10275 whole entry, looked up): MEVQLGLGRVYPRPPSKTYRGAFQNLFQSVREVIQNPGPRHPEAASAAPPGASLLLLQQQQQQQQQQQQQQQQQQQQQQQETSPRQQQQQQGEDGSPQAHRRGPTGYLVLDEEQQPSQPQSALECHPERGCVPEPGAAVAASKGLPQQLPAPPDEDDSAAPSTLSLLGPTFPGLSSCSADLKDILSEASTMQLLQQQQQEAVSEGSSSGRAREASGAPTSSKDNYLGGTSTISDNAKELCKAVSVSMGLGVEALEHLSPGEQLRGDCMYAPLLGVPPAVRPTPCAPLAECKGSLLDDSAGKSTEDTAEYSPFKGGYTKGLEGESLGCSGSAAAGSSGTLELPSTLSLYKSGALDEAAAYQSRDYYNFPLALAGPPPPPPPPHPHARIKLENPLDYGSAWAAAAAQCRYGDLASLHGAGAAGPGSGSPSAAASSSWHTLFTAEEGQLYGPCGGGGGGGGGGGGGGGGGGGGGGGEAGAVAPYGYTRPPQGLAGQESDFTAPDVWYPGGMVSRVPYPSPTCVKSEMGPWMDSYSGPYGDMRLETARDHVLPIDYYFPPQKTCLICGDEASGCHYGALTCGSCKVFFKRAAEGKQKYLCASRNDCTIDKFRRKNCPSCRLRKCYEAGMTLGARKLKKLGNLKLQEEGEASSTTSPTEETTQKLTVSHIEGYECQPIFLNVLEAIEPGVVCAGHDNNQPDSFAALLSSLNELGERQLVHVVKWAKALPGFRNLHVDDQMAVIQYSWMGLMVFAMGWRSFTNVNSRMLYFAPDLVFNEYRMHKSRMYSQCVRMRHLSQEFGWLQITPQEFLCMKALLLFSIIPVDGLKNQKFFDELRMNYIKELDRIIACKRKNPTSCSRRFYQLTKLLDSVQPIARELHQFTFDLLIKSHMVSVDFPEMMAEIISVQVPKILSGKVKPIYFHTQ
Sequence of zebrafish Estrogen Receptor (ESR1), esr1 (gene 259252) (P57717 whole entry, looked up, the tested form may be a part): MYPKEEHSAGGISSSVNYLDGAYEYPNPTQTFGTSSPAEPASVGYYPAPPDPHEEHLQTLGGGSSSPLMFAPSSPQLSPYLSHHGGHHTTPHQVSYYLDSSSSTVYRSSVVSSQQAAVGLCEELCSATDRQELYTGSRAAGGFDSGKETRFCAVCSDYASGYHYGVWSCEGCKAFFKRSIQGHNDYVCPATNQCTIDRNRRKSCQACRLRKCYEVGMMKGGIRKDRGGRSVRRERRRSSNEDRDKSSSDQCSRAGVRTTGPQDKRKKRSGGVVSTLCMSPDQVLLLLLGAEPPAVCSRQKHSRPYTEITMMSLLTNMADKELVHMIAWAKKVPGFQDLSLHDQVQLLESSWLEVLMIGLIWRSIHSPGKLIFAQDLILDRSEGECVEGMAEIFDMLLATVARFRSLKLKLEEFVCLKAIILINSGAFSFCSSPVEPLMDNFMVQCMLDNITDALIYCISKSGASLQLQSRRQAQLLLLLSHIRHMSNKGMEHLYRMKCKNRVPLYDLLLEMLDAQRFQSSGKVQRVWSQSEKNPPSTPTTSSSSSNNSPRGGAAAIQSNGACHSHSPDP
Sequence of Estrogen receptor (Homo sapiens) (P03372 whole entry, looked up, the tested form may be a part): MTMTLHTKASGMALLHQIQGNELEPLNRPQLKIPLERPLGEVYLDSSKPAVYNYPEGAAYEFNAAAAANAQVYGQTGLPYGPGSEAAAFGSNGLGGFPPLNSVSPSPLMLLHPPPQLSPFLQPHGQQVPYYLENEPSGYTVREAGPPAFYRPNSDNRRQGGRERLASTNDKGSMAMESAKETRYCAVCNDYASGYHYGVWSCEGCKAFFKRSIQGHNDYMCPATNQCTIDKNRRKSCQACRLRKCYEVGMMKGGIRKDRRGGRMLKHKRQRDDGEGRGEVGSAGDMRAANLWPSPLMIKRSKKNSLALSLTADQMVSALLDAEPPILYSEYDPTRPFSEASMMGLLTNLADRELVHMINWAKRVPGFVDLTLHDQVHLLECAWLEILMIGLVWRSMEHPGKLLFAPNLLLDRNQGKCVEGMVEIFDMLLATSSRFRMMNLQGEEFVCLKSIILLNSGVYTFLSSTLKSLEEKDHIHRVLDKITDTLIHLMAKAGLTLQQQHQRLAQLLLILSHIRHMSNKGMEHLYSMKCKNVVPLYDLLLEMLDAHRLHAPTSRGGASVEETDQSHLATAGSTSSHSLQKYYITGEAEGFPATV
Sequence of chicken Estrogen Receptor (ESR1), ESR1 (gene 396099) (P06212 whole entry, looked up, the tested form may be a part): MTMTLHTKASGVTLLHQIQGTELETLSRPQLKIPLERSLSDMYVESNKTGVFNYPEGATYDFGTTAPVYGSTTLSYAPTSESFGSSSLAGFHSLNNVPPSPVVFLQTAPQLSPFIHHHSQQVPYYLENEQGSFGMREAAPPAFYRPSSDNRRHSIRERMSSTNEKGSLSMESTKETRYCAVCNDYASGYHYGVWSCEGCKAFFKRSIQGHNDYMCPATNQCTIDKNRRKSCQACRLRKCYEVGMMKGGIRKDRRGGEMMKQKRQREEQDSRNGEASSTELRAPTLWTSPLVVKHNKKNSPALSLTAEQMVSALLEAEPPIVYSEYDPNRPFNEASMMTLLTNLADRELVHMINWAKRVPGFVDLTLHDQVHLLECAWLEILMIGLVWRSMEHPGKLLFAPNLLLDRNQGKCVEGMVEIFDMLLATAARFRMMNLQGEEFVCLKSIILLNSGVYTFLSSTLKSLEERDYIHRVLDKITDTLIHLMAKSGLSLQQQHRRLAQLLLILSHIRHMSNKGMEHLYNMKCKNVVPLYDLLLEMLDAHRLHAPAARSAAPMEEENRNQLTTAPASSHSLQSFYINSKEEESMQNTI

As for `CCCCOCCOCCOC(=O)CCCCC(=O)OCCOCCOCCCC`, the call in assay [1] was inactive.
As to `C(=C(c1ccccc1)c1ccccc1)c1ccccc1`, the molecule was called inactive in [2], in assay [6], in assay [7], in [8], in [13] and in assay [14]. Besides, the AC50 in assay [3] was 272 nM (active); in assay [4], 50.4 nM (active); in assay [5] it was 24.9 nM (active); in assay [9], 198 nM (active); in [10], 33.6 nM (active); in [11], 20.8 nM (active). Also, the AC50 in [1] is 87.1 µM (active); in assay [12] it was 17 nM (active).
`CCCCC(CC)COP(=O)(O)OCC(CC)CCCC` (stereo not drawn): the result in assay [6] was inactive. The half-maximal activity concentration (AC50) in assay [1] is 79.2 µM (active).
`O=C(O)C(F)(F)C(F)(F)C(F)(F)C(F)(F)C(F)(F)C(F)(F)C(F)(F)C(F)(F)Cl`: the AC50 in [1] is 119 µM (active).
`CO[Si](OC)(c1ccccc1)c1ccccc1`: the half-maximal activity concentration (AC50) in assay [1] is 79.9 µM (active).
For the molecule `CC(C)OC(=O)c1ccccc1C(=O)OC(C)C`, the result in assay [15], in assay [16], in [6] and in [1] was inactive.
Turning to `Cc1ccc(S(=O)(=O)NCl)cc1`, the molecule was called inactive in assay [1].
Regarding `FC(F)(F)C(F)(F)C(F)(F)C(F)(F)C(F)(F)C(F)(F)CCS`, the molecule was called inactive in assay [1].
Regarding `CCN(Cc1cccc(S(=O)(=O)O)c1)c1ccc(C(=C2C=CC(=[N+](CC)Cc3cccc(S(=O)(=O)O)c3)C=C2)c2ccc(O)cc2S(=O)(=O)[O-])cc1`, the concentration at half-maximal activity (AC50) is 7.74 µM (active) in [17] and 3.86 µM (active) in assay [18].
As to `CCCCOc1ccc(N)cc1`, the result in [17] and in [18] was inactive.
As to `CCCCCCC(C)OC(=O)CCCCC(=O)OC(C)CCCCCC` (stereo not drawn), the outcome in assay [6], in [19] and in assay [20] was inactive.
For `CC(Cc1ccc(O)c(O)c1)C(C)Cc1ccc(O)c(O)c1` (stereo not drawn), the half-maximal activity concentration (AC50) was 87 µM (active) in assay [17], 37.4 µM (active) in assay [15], 16.1 µM (active) in [18] and 27.6 µM (active) in [1]. Also, the call in assay [16] and in assay [6] was inactive.
With `COC(OC(C)=O)c1ccccc1` (stereo not drawn), the outcome in [1] was inactive.
Consider `Cc1cccc(N(C)C)c1`, for which the result in assay [15] was inactive. For the same molecule, the AC50 in assay [1] was 25.6 µM (active).
`O=S(=O)(O)c1ccc2ccccc2c1`: the outcome in [16], in assay [6] and in assay [1] was inactive.
As to `C#C[C@]1(O)CC[C@H]2[C@@H]3CCc4cc(OC)ccc4[C@H]3CC[C@@]21C`, the concentration at half-maximal activity (AC50) in [15] is 44 µM (active). Moreover, the result in [16] and in assay [6] was inactive.
On to `C=CC(=O)OCC(F)(F)C(F)(F)C(F)(F)C(F)(F)C(F)(F)C(F)(F)C(F)(F)F`, for which, in [1], the call was inactive.

One may read the AC50 as the concentration at which the activity in the assay is half-maximal.

For the origin of these results see PubChem BioAssay (EPA / NIEHS).
